Experimental data: PubChem BioAssay AID1259343 (VanderVen Lab, College of Veterinary Medicine, Cornell …, 2017)
Hit rate of the full screen: of about 6,200 compounds, about 2,900 (47%) were called active. So high a share suggests a set chosen from earlier hits. The list shows a part of the results. Values without a mark were called inactive. No stated cut-off is given here; in the data, active means inhibition above about 50%; inactive means the rest.

Experiment: Mycobacterium tuberculosis growth inhibition, primary screen (AID 1259343)
Conditions: inhibition: at 10 µM, active compounds read high; outcome: 10 uM

SMILES | inhibition
CC1CCc2c(nc3sc4c(c3c2N)CCCC4)C1 (stereo not drawn) | 32.6%
COc1ccc(S(=O)(=O)N2CC3(C)CC2CC(C)(C)C3)cc1 (stereo not drawn) | 24.4%
CCn1nc(NC(C)=O)c2cc3ccc(C)cc3nc21 | -33.9%
CS(=O)(=O)NC(=O)c1ccc(Oc2ccc(F)cc2F)cc1 | 72.8% (active)
COc1cccc(Nc2nc(C(N)Cc3ccc(C(F)(F)F)cc3)cs2)n1 (stereo not drawn) | 75.8% (active)
CCOC(=O)C1=C(C)N=c2s/c(=C/c3cccc([N+](=O)[O-])c3)c(=O)n2C1c1ccccc1F (stereo not drawn) | -21.3%
CC(NC(=O)C1Cc2cc(Cl)ccc2O1)c1ccc(F)c(F)c1 (stereo not drawn) | 59.3% (active)
CN(Cc1ccc(F)cc1)c1ccc(-c2nc(C3CC3)no2)cn1 | 27.2%
OC[C@@H](O)CN(CCC(F)(F)F)c1nc(-c2ccccn2)nc2c1CCC2 | -1.45%
CC(C)CCNC(=O)c1csc(-c2ccccc2)n1 | -48.7%
CCCc1cc(=O)[nH]c(-n2nc(C)cc2NC(=O)CCc2ccccc2)n1 | -14.3%
C(=NC1=NN(c2ccccc2)CC1)c1ccccc1 | 54% (active)
COc1ccc(CN2N=NC3C(=O)N(c4ccc(OC)c(Cl)c4)C(=O)C32)cc1 (stereo not drawn) | 83.8% (active)
O=C(Nc1nccn1CC1CC1)c1cc(F)c(Cl)cc1Cl | 94.8% (active)
Nc1ccc(Oc2ccc(Oc3ccc(N)cc3)cc2)cc1 | 72.7% (active)
c1csc(-c2nc(COc3ccc4c(c3)CCC4)co2)c1 | -21.4%
COc1ccc(-n2nnnc2SCc2ccc(C#N)cc2)cc1 | 82.8% (active)
CCN(CCS(=O)(=O)c1cc(Cl)ccc1Cl)CC(=O)NC(C)C | -1.76%
CC(C)(C)c1ccc(C(=O)N2CCC2(C)C(=O)Nc2cccc3c2CCCC3)cc1 (stereo not drawn) | 0.45%
Cc1nn(-c2ccccc2)c(Cl)c1C(=O)Nc1cccc(C(F)(F)F)c1 | 38.3%
O=S(=O)(Nc1cccc(C2OCC(COc3ccc(Cl)cc3)O2)c1)c1ccccc1 (stereo not drawn) | -0.13%
Cc1c(-c2ccccc2)[nH]c2c(CNc3nccc(N)n3)cc(Cl)cc12 | 25.5%
NC(=O)c1ccc2nc(-c3ccc(Oc4ccc(Cl)cc4)cc3)[nH]c2c1 | 64.4% (active)

SMILES | inhibition
Cc1ccn2c(=O)nc(SCc3ccc(Cl)cc3Cl)nc2c1 | 31.1%
Cc1cc(N2CCNCC2)nc(-c2cccc(C(F)(F)F)c2)n1 | 94.4% (active)
CC(=O)Nc1cccc2c1NCCC2 | -0.59%
CC1(C)CC2CC(C)(CN2C(=S)NC(=O)c2cccs2)C1 (stereo not drawn) | 96.2% (active)
O=P(Nc1cccc(F)c1)(Oc1ccccc1F)Oc1ccccc1F | 22%
COc1ccc(Cl)cc1CN(C)C(=O)Nc1ccc(F)cc1F | -16.8%
Cc1ccc(NC2OC(CO)C(O)C(O)C2O)cc1Br (stereo not drawn) | 84.8% (active)
OCC1(Cc2cccc(C(F)(F)F)c2)CCN(c2ccc3ccccc3n2)CC1 | 22.1%
CC(C)c1cccc(Nc2nnc(C(O)c3ccccc3)s2)c1 (stereo not drawn) | 68.4% (active)
O=S(=O)(c1cc(Cl)cc(Cl)c1O)N1CCOCC1 | 19.4%
CN(C(=O)c1cc(Cl)sc1Cl)c1ccc(-c2onc3c2CCc2ccccc2-3)cc1 | 35.5%
Cc1c(Cl)cccc1Nc1ccccc1C(=O)O | 101% (active)
O=C(Nc1ccc(-n2cccn2)cc1)C1CCN(CC2CCOC2)CC1 (stereo not drawn) | 87.4% (active)
COCC(=O)N1CCC(C(=O)Nc2ccc(Oc3ccccc3F)cc2)CC1 | inactive
COc1ccc(OCCOc2ccc(Cl)c(C)c2)cc1 | 80.7% (active)
Cn1ccnc1Sc1nc(-c2ccccn2)nc2scc(-c3ccccc3)c12 | 77.2% (active)
CCOC(=O)C1(Cc2ccc(Cl)cc2)CCN(Cc2cccc3nonc23)CC1 | 78.1% (active)
CC(Sc1n[nH]c(-c2cccs2)n1)c1ccc(F)cc1F (stereo not drawn) | 10.1%
Nc1nc2ccc(Oc3ccc4nc(N)sc4c3)cc2s1 | 21%
C=CCc1ccc(OC(C)C(=O)Nc2ccc(OC)cc2)c(OC)c1 (stereo not drawn) | 30.5%
CCCCN=C1SCC(c2cc(C)n(Cc3ccco3)c2C)=NN1C | 44%
CCCc1cc(=O)[nH]c(-n2nc(C)cc2NC(=O)c2ccc(OC)cc2)n1 | -40.9%
CCN1CC(=Cc2cc(C)n(C3CC3)c2C)C(=O)C(=Cc2cc(C)n(C3CC3)c2C)C1 | 30.3%

SMILES | inhibition
Cc1cccc(NC(=O)c2cc(Oc3ccc([N+](=O)[O-])cc3F)n(C)n2)c1 | 35.6%
NC(=S)Nc1ccc(F)cc1 | 52.9% (active)
Cc1cc(OCC(=O)NCc2ccc(-c3ccc(Br)cc3)o2)no1 | 56.9% (active)
Brc1ccc(CSc2nc3ncccc3[nH]2)cc1 | 34%
O=C(CN1CCN(CCC23CC4CC(CC(C4)C2)C3)CC1)N1CCCCC1 | 9.26%
CC(C)c1cc(=O)[nH]c(-n2nc(-c3cccs3)cc2NC(=O)COc2ccccc2F)n1 | 100% (active)
COc1ccc(OCc2cc(C(=O)NCc3cccc(F)c3)no2)c(Cl)c1 | 34.7%
COc1cccc2c1OCCCN(Cc1nc(Cc3ccccc3Cl)no1)C2 | 14.3%
Cc1ccc(CNC(=O)c2c[nH]c3c(c(C)nn3-c3ccccc3)c2=O)cc1 | 49.8%
CCN(CC(=O)Nc1ccc(C#N)cc1)C1CCCCC1 | -29.6%
O=C(Nc1nc(-c2ccccn2)cs1)c1cccc(N2CCCC2=O)c1 | 100% (active)
COc1ccc(C(=O)c2ccc(O)cc2)c(O)c1O | 55.4% (active)
COc1ccccc1NC(=O)c1ccc2noc(-c3ccccc3)c2c1 | 42.1%
CC(=O)Nc1cc(C)nn1-c1nc(C)cc(=O)[nH]1 | 100% (active)
O=C(NCc1ccc(OC(F)F)cc1)c1ccc(Cl)cc1 | 85.9% (active)
CC1CCc2nc(NC(=O)C3CCN(c4ncccn4)CC3)sc2C1 (stereo not drawn) | 90.3% (active)
N#Cc1nc(NC(=O)C2CC2c2ccc(Br)cc2)[nH]c1C#N (stereo not drawn) | 81.5% (active)
CNS(=O)(=O)c1cc(NC(=O)CNC(=O)C2CCCCC2)ccc1C | 8.53%
CC(C)c1cc(C(=O)N2CCOC(CCc3ccccc3)C2)no1 (stereo not drawn) | 56.6% (active)
CCNC(=O)c1ccc([N+](=O)[O-])o1 | 15.7%
CC(C)c1ccc(C(=O)Nc2nnc(C(C)C)s2)cc1 | 90% (active)
Cc1c(C(=O)N2CCC(C(N)=O)CC2)nnn1-c1nc(-c2ccccc2)cs1 | 20.4%
